The record followed here is PubChem BioAssay AID488807 (Broad Institute, 2010).

SMILES strings stand for the structures. Potency and affinity values are given separately. Inconclusive results are not listed. Entries that show only a call come without a potency. Activity calls are given as the source filed them. How the calls were made is not given here.

This assay can be described thus: growth inhibition of resistant C. albicans, dose response, CaCi-8, fluconazole, Alamar Blue, dry powder (AID 488807). Particulars: C. albicans CaCi-8 + fluconazole, 48 h; series mostly up to 26 µM. A general note: Alamar Blue is a resazurin reagent that responds to reducing activity.
In the case of `c1ccc(-c2n[nH]c3ccccc23)cc1`, the outcome was inactive.

Regarding `CCOC(=O)c1nn(Cc2ccc(Cl)cc2)c2ccccc12`, the outcome was inactive. Still for that read-out and setting: the value for `O=C(Cn1c2ccccc2c2nc3n(c(=O)c21)CCS3)NCCc1ccc(Cl)cc1` was “inactive”.

As to `COc1ccc2c(c1)c1nc3n(c(=O)c1n2CC(=O)N1CCC(C)CC1)CCS3`, the activity change, negative = inhibition was 13% [at 2.6 µM] (inactive). As to `COc1ccc2c(c1)c1nc3n(c(=O)c1n2CC(=O)N1CCC(Cc2ccccc2)CC1)CCS3`, the outcome was inactive.

Consider `COC(=O)Cn1nc(C)c2ccccc21`, for which the outcome was inactive. Still for that read-out and setting: with `O=C(O)c1nn(Cc2ccc(Cl)cc2)c2ccccc12` the entry was “inactive”. Still for that read-out and setting: the value for `O=C(Cn1c2ccccc2c2nc3n(c(=O)c21)CCCS3)c1ccc(F)cc1` was “inactive”; that for `O=C(Cn1nc(-c2ccccc2)c2cc(Cl)ccc21)N1CCOCC1` was “inactive”.

On to `O=C(Cn1nc(C(=O)N2CCCCC2)c2ccccc21)N1CCOCC1`, for which the outcome was inactive. Same read-out and setting: the value for `Cc1nn(S(C)(=O)=O)c2ccccc12` was “inactive”; that for `O=S(=O)(c1ccc(Cl)cc1)N1CCN(c2ccnc3cc(Cl)ccc23)CC1` was “inactive”; that for `O=C(Cn1nc(-c2ccccc2)c2ccccc21)NCc1ccc(Cl)cc1` was “inactive”.

As to `CCCNC(=O)Cn1nc(-c2ccccc2)c2cc(Cl)ccc21`, the result was inactive. The same measure, in the same setting: with `CCOC(=O)c1c2ccccc2nn1Cc1ccc(Cl)cc1` the entry was “inactive”; with `O=C(Cn1nc(-c2ccccc2)c2ccccc21)N1CCc2ccccc2C1`, “inactive”; with `O=C(c1ccc(Cl)cc1)N1CCN(c2cc(C(F)(F)F)nc3ccccc23)CC1`, “inactive”. As for `CCCNC(=O)Cn1nc(-c2ccccc2)c2ccccc21`, the outcome was inactive. Consider `COc1ccc(OC)c2c(C)cc(N3CCN(C(=O)c4ccc(Cl)cc4)CC3)nc12`, for which the outcome was inactive.
